The structures appear in SMILES notation. Records with an inconclusive call do not appear. Activity calls are given as the source filed them. Unless noted, calls follow the shape of the dose curve; as a rule, active = well fitted curve in the direction sought with a large enough effect in the repeat runs; inconclusive = weak or mixed curves; inactive = no such curve, though single readings can be large; an effect the other way counts as inactive or inconclusive.

Experiment [1] in a line: qHTS assay to identify small molecule agonists of the vitamin D receptor (VDR) signaling pathway - cell viability counter screen (AID 743224). Also: nearly all actives have a fitted effect of over 50% in size. Summed up: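 Cells: VDR-bla, 2,000/well, settled 4 h. Treatment: compounds in DMSO, 16 h, 37C/5% CO2. Readout: CellTiter-Glo luminescence after 30 min RT.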
The nature of experiment [2]: qHTS assay to identify small molecule antagonists of the vitamin D receptor (VDR) signaling pathway - cell viability counter screen (AID 743225). Also: nearly all actives have a fitted effect of over 50% in size. Also: potency is read from the fitted curve at half-maximal effect. A digest of the protocol: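 Compounds were pinned onto VDR-bla HEK 293T cells together with 1-alpha,25-dihydroxyvitamin D3 at 3 nM final. After 16 h at 37C and 5% CO2 plus the reporter readout, cell viability was measured by CellTiter-Glo luminescence (30 min, room temperature).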

Experiment [3] is described as follows: qHTS assay to identify small molecule agonists of the NFkB signaling pathway (AID 1159509; active = well fitted curve in the direction sought with a large enough effect in the signal ratio in the repeat runs, not every such curve was filed as active; the % refers to the signal ratio). Summed up:
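Readout: FRET fluorescence, 405 nm excitation, 460/530 nm emission; beta-lactamase expression disrupts FRET. Cells: ME-180 stably carrying NF-kB-driven bla reporter. Compound exposure 5 hr, 37 C, 5% CO2.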

Experiment [4] in a line: qHTS assay to identify small molecule agonists of the NFkB signaling pathway - cell viability counter screen (AID 1159515; calls by dose curve; also: nearly all actives have a fitted effect of over 55% in size). A digest of the protocol:
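Cells are seeded (2,000 NFkB-bla ME-180 per well), rested overnight, and dosed with DMSO-dissolved compounds for 5 hr at 37 C. Viability is then read by CellTiter-Glo luminescence after 30 min at room temperature.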

Experiment [5] in a line: qHTS assay to identify small molecule agonists of the endoplasmic reticulum stress response signaling pathway - cell viability counter screen (AID 1159517; calls by dose curve;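 also: HeLa cells carrying an ER stress response element beta-lactamase reporter; nearly all actives have a fitted effect of over 50% in size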). A digest of the protocol: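 Steps: seed 1,500 ESRE-bla HeLa cells per well; incubate overnight at 37 C, 5% CO2; add compounds in DMSO for 5 hr; run FRET substrate 2 hr RT; add CellTiter-Glo, wait 30 min, read luminescence.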

Experiment [6] can be described thus: qHTS assay to identify small molecule antagonists of the retinoid-related orphan receptor gamma (ROR-gamma) signaling pathway - cell viability counter screen (AID 1159520). Also: nearly all actives have a fitted effect of over 50% in size. Also: potency is read from the fitted curve at half-maximal effect. A digest of the protocol: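 Tet-on ROR gamma CHO cells were given compounds for 2 hr, then doxycycline hyclate at 1 uM final, and incubated 16 hr at 37 C. Viability was measured as ATP content by CellTiter-Glo luminescence.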

A short description of experiment [7]: qHTS assay to identify small molecule agonists of the AP-1 signaling pathway - cell viability counter screen (AID 1159525; calls by dose curve; also: nearly all actives have a fitted effect of over 55% in size). Summed up: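 Same-well cytotoxicity counter screen of the Tox21 10K library in ME-180 cells. The readout is ATP-dependent luminescence after 5 h compound treatment. Data are normalised to DMSO and tetra n-octyl ammonium bromide controls.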

Experiment [8] in a line: qHTS assay to identify small molecule agonists of the AP-1 signaling pathway (AID 1159526; calls by dose curve).
Experiment [9] is described as follows: qHTS assay to identify small molecule agonists of the RXR signaling pathway - cell viability counter screen (AID 1159529). Also: nearly all actives have a fitted effect of over 50% in size. Summed up: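 Compounds dissolved in DMSO were pinned onto HEK 293T cells carrying a beta-lactamase reporter under RXR-alpha control and incubated 16 hr. Cytotoxicity was then quantified by CellTiter-Glo luminescence.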
A short description of experiment [10]: qHTS assay to identify small molecule antagonists of the retinoid acid receptor (RAR) signaling pathway - cell viability counter screen (AID 1159551). Also: nearly all actives have a fitted effect of over 35% in size. A digest of the protocol: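 Cells (C3RL4) are plated, incubated overnight, dosed with compound in DMSO, then given retinol at 1 uM final. After 6 h at 37 C, CellTiter-Glo is added and luminescence read following 30 min at room temperature.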

Experiment [11] can be described thus: qHTS assay to identify small molecule antagonists of the retinoic acid receptor (RAR) signaling pathway (AID 1159552; also: nearly all actives have a fitted effect of over 50% in size; also: potency is read from the fitted curve at half-maximal effect). A digest of the protocol:
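Test chemicals and DMSO controls were pin-transferred onto C3RL4 cells a day after seeding; retinol (1 uM final) followed at once. Luminescent reporter output was quantified after 6 hr of co-incubation and 30 min with detection reagent.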

The nature of experiment [12]: qHTS assay to identify small molecule antagonists of the estrogen related receptor (ERR) signaling pathway - cell viability counter screen (AID 1224818). A digest of the protocol:
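ERR cells, 2,000/well; 6 h settle at 37 C/5% CO2; compound pin transfer (DMSO); 17.5 h at 37 C; CellTiter-Fluor, 30 min, fluorescence read.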

Experiment [13] can be described thus: qHTS assay to identify small molecule antagonists of the estrogen related receptor (ERR) signaling pathway (AID 1224819). A digest of the protocol: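 qHTS in ERR cells, 2,000/well, 1536 format. Cpd (DMSO) added after 6 h settle, 18 h 37 C. One-Glo luminescence, 30 min RT.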
The nature of experiment [14]: qHTS assay to identify small molecule agonists of the estrogen related receptor (ERR) signaling pathway (AID 1224820). A digest of the protocol: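 Luminescence readout (One-Glo, 30 min RT) from NTP-supplied ERR cell line exposed to compounds for 18 h at 37 C. Cells seeded 2,000 per well and pre-incubated 6 h before pin-tool compound transfer.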
Experiment [15] deals with estrogen-related receptor alpha (ERRalpha) with PGC-1alpha coactivator, human. Description: qHTS assay to identify small molecule antagonists of the estrogen related receptor signaling pathway with the pleiotropic PPARgamma coactivator (PGC) (AID 1224821; calls by dose curve). A digest of the protocol:
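PGC/ERR reporter cells; 6 h pre-incubation 37 C/5% CO2; pin-tool compound in DMSO, 18 h 37 C; One-Glo added, 30 min RT; luminescence read. qHTS antagonist mode.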

A short description of experiment [16]: qHTS assay to identify small molecule antagonists of the estrogen related receptor signaling pathway with the pleiotropic PPARgamma coactivator (PGC) cell viability counter screen (AID 1224822;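 also: viability read after 17.5 h compound exposure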). Summed up: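 Multiplexed viability counter screen run in PGC/ERR cells treated with compounds for 17.5 h at 37 C; live-cell protease signal measured by CellTiter-Fluor fluorescence.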

Experiment [17] addresses Nuclear receptor ROR-gamma (Homo sapiens) (UniProt P51449). Description: qHTS assay to identify small molecule antagonists of the retinoid-related orphan receptor gamma (ROR-gamma) signaling pathway (AID 1159521; also: nearly all actives have a fitted effect of over 50% in size; also: potency is read from the fitted curve at half-maximal effect). A digest of the protocol: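 Test compounds were applied to Tet-on RORγ CHO cells 2 h ahead of doxycycline hyclate (1 uM final). Luciferase reporter activity was quantified by luminescence after 16 h at 37 C and 5% CO2.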

For experiment [18], the target named is Retinoic acid receptor RXR-alpha (Homo sapiens) (UniProt P19793). Kind of experiment: qHTS assay to identify small molecule agonists of the RXR signaling pathway (AID 1159527; calls by dose curve; also: nearly all actives have a fitted effect of over 35% in size). A digest of the protocol: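 Using 9-cis retinoic acid as the reference agonist, chemicals were tested in HEK 293T cells […] for 16 hr; substrate loading lasted 2 hr at room temperature.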

The nature of experiment [19]: qHTS assay to identify small molecule agonists of the retinoic acid receptor (RAR) signaling pathway (AID 1159553). The settings on record: C3RL4 RARE luciferase reporter, agonist, 6 h; activation: at 73.3 µM (top of the series). Summed up: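 Seed C3RL4 reporter cells at 1,000 per well and incubate overnight at 37 C. Add compounds in DMSO, incubate 6 hr. Add luciferase reagent, wait 30 min at room temperature, read luminescence.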

Retinoic acid receptor RXR-alpha (Homo sapiens), sequence (P19793 whole entry, looked up): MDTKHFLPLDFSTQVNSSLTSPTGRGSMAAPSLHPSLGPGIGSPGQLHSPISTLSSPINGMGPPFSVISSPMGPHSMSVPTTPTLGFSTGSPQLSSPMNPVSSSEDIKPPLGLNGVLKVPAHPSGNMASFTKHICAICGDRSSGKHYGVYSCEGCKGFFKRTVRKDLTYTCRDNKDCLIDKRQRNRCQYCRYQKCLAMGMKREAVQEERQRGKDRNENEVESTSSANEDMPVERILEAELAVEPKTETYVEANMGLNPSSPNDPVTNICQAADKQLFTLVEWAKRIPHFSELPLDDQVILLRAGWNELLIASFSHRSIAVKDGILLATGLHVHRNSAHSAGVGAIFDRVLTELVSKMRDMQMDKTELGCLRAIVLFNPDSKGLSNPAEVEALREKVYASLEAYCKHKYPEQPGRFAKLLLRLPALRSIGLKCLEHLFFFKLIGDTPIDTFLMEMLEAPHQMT

With `COc1ccc(OC(=O)N(CC(=O)O)Cc2ccc(OCCc3nc(-c4ccccc4)oc3C)cc2)cc1`, the Potency entry in experiment [1], in experiment [2], in [3], in [4], in experiment [5] and in experiment [6] was “inactive” in each case. Besides, the Potency result in experiment [7], in [8], in experiment [9] and in [10] was “inactive” throughout.
As to `O=C(CCc1ccc(O)cc1)c1c(O)cc(O)cc1O`, the Potency entry in experiment [1], in [2], in experiment [3], in experiment [4], in experiment [5] and in experiment [6] was “inactive” throughout. For the same molecule, the Potency entry in experiment [7], in experiment [8], in experiment [9], in experiment [10] and in experiment [11] was “inactive” in each case. Besides, the molecule was classed as inactive in experiment [12], in experiment [13], in [14], in experiment [15] and in experiment [16].
`O=[N+]([O-])c1ccc(Nc2ccc(Nc3ccccc3)c(S(=O)(=O)O)c2)c([N+](=O)[O-])c1`: the Potency entry in [1], in experiment [2], in experiment [3], in [4], in experiment [5] and in experiment [6] was “inactive” each time. The Potency entry in experiment [17], in experiment [18], in experiment [9] and in [10] was “inactive” each time.
In the case of `C[C@]1(Cn2ccnn2)[C@H](C(=O)O)N2C(=O)C[C@H]2S1(=O)=O`, the Potency entry in experiment [1], in experiment [2], in experiment [3], in experiment [4], in [5] and in experiment [6] was “inactive” throughout. The Potency result in experiment [7], in experiment [9] and in experiment [10] was “inactive” in each case.
Regarding `CCOc1ccc(Cc2nccc3cc(OCC)c(OCC)cc23)cc1OCC`, the Potency result in experiment [1], in experiment [2], in [3], in [4], in [5] and in experiment [7] was “inactive” in each case. Further, the Potency result in [8], in [9], in experiment [10], in experiment [11] and in [19] was “inactive” each time. Moreover, the Potency in [17] was 7.5 µM (active).
With `O=C1NCCN1CCO`, the Potency result in experiment [1], in experiment [2], in [3], in [4], in experiment [5] and in [6] was “inactive” in each case. In addition, the Potency result in experiment [7], in experiment [8], in experiment [18], in experiment [9], in experiment [10] and in [11] was “inactive” throughout. Also, in [19], the Potency result is “inactive”.
For the molecule `CC(=O)[C@H]1[C@H](C#N)C[C@H]2[C@@H]3CC=C4C[C@@H](O)CC[C@]4(C)[C@H]3CC[C@@]21C`, the Potency result in experiment [1], in experiment [2], in [3], in experiment [4], in [5] and in experiment [6] was “inactive” in each case. For the same molecule, the Potency entry in [17], in experiment [7], in experiment [18], in experiment [9], in experiment [10] and in experiment [11] was “inactive” in each case.
For the molecule `CN(C(=O)CN(CCO)CC(=O)N(C)C(C)(C)Cc1ccccc1)C(C)(C)Cc1ccccc1`, the Potency result in [1], in [3], in [4], in experiment [5] and in [19] was “inactive” throughout. Moreover, the Potency was 29.8 µM (active) in experiment [6], 26.6 µM (active) in experiment [17] and 29.8 µM (active) in experiment [11].
As for `CCCC(C(=O)OCCN(CC)CC)(c1ccccc1)c1ccccc1`, the Potency in experiment [2] is 19 µM (active). The Potency result in experiment [3], in [4], in experiment [5], in experiment [6] and in experiment [7] was “inactive” in each case. The molecule was called inactive in experiment [14] and in [15].
Take `O=C(O)c1ccc(OCCCOc2ccc(C(=O)O)cc2)cc1`: the Potency result in experiment [1], in experiment [2], in experiment [3], in experiment [4], in [5] and in experiment [6] was “inactive” each time. In addition, the Potency result in [7], in experiment [8], in experiment [18], in [9] and in experiment [10] was “inactive” in each case.

These data come from PubChem BioAssay (Tox21).
